Screening results from PubChem BioAssay.
Pf growth 96h: P. falciparum growth inhibition at 96 hours. P. falciparum luciferase reporter growth, 96 h. Potency, µM (highest dose often 28.7 µM), usual class: inhibitors. 6.9% of 320,000 active. AID 504834
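Parasite growth measured via integrated firefly luciferase reporter in P. falciparum. Infected erythrocytes at 2% hematocrit, 0.05% parasitemia final were treated 96 hours at 37 C under 5% CO2, and luminescence was read.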
CHX counter: affects cycloheximide protein synthesis inhibition readout, counter-screen; cell reporter, cycloheximide protein synthesis inhibition counterscreen; max response, %; 12% of 300,000 active; AID 2314; in the data active means max response mostly above about 13%, no sharp cut-off; inactive means mostly below about 14%; further: read at 38.3 µM for the half of the compounds with a filed dose
Pf growth 48h: inhibits P. falciparum growth in the first generation, 48 h | P. falciparum luciferase growth in erythrocytes, 48 h | Potency, µM (series often up to 28.7 µM), hits mostly inhibitors | 5.9% of 310,000 active
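Luciferase-expressing parasites in RBCs, 2% Hct / 0.1% parasitemia final; RPMI 1640 + 0.5% Albumax; 37 C, 5% CO2, one generation; luminescence read-out, lower signal = inhibition.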
Shiga toxin inh: inhibitors of Shiga toxin in Vero cells; 9.2% of 290,000 active; Vero cells, Shiga toxin protein synthesis inhibition reporter; inhibition, % at 38.7 µM; in the data active means inhibition mostly above about 28%, no sharp cut-off; inactive means mostly below about 43%
HCV inh: HCV inhibition | Huh7.5.1 HCVcc-Cre infection, luciferase reporter, 44 h | Potency, µM (titrated, usually from 41.8 µM), usual class: inhibitors | 3.4% of 340,000 active | AID 651820
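A cell-based infection assay in which seeded cells (1,000 per well) receive test compound after 4 h, are inoculated with HCVcc-Cre at approximately 0.5 moi, and are incubated 44 h before luminescence detection.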
HCMV inh: blocks human cytomegalovirus replication; HFF cells, HCMV-luciferase reporter, 72 h; stronger effect = lower value; activity change, negative = inhibition, % at 57.5 µM; 4.5% of 410,000 active; AID 1259415; in the data active means activity change below about -60%; inconclusive means no clear call, values can overlap the other calls; inactive means above about -39%
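HFF cells seeded 16 h at 37C, treated with compounds, infected with luciferase-reporter HCMV at MOI 1 PFU/cell; luciferase read at 72 h post infection, normalized to buffer-only and Salinomycin controls.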
Hits are given with their value; ! = a repeat was not active; [ ] = dose if it differs, or a comment. Rows were chosen to be rich in hits. Some 21% of all compounds tested hit in one or more screens of this group. Unless noted, the call rests on the fitted dose curve; in most records, active means well fitted inhibition curve with a large enough effect; inconclusive means small, poorly fitted or top-dose-only effect, or another doubt; inactive means no such curve, though single readings can be large or run the other way.

For O=C(c1ccc(OCC2CCCO2)cc1)N1CCc2ccccc2C1 (stereo unspecified) the results were Pf growth 96h inactive, CHX counter 30, Pf growth 48h inactive, Shiga toxin inh 56, HCV inh inactive and HCMV inh inactive.
`O=C(CSc1nnc(CNC(=O)c2c(F)cccc2F)o1)NCc1ccc2c(c1)OCO2` gave HCMV inh inactive.
`O=C(CSc1ccc(-c2ccccn2)nn1)Nc1cccc(F)c1` gave Pf growth 96h inconclusive, CHX counter 42, Pf growth 48h inactive, Shiga toxin inh 32, HCV inh inconclusive and HCMV inh inactive.
Cc1cccc(NC(=O)N2CCC(CN3CCOCC3)CC2)c1C was read as HCMV inh inactive.
Cc1ccc(C2/C(=C(/O)c3cnn(-c4ccccc4)c3C)C(=O)C(=O)N2CCN2CCOCC2)o1 (stereo unspecified) was read as CHX counter 56.3, Shiga toxin inh 74.8, HCV inh inactive and HCMV inh inactive.
COC(=O)c1cc(-c2ccccc2)n[nH]1 was read as Pf growth 96h inactive[5.75 µM], CHX counter inactive, Pf growth 48h inactive, Shiga toxin inh inactive, HCV inh inactive and HCMV inh inactive.
Screening CCCCN(C(=O)c1cc(S(=O)(=O)N2CCCCC2)ccc1Cl)c1c(N)n(CCC)c(=O)[nH]c1=O returned HCV inh inactive and HCMV inh inactive.
`CCOC(=O)C1=C(CSc2nc(-c3ccccc3)ccc2C#N)OC(N)=C(C#N)C1c1cccnc1` (stereo unspecified) gave Pf growth 96h inconclusive, CHX counter 42, Shiga toxin inh 92, HCV inh inactive and HCMV inh inactive.
`O=c1ccc2ccc(OS(=O)(=O)O)cc2o1` gave CHX counter inactive and Shiga toxin inh inactive.
CCCCCCCn1c(=N)n(CC(=O)c2ccco2)c2ccccc21 was read as Pf growth 96h 11.7µM, CHX counter inactive, Shiga toxin inh inactive, HCV inh inconclusive and HCMV inh inactive.
For CC(C)CSc1oc(-c2ccco2)nc1S(=O)(=O)c1ccc(Br)cc1 the results were HCMV inh inactive.
`CCOC(=O)C(C(=O)NCCCN1CCOCC1)C1CCCCC1` (stereo unspecified) gave Pf growth 96h inactive, CHX counter inactive, Pf growth 48h inactive, Shiga toxin inh inactive, HCV inh inactive and HCMV inh -105.
Screening Cc1nnc(SCc2cc(=O)n3c(C)cccc3n2)s1 returned HCMV inh inactive.
CCn1cc(S(=O)(=O)c2ccc(C)cc2C)c(=O)c2cc(F)c(N3CCCC3)cc21 was read as HCMV inh inactive.
C=CCCC1CN(Cc2ccc(OC)cc2)S(=O)(=O)c2c(Oc3cc(C)c(C)c(C)c3)cccc2O1 (stereo unspecified) was read as HCMV inh inactive.
`COc1ccccc1N1CCN(C(=O)c2cc(=O)c3c(C)cc(C)cc3o2)CC1` gave Pf growth 96h inactive, CHX counter inactive, Pf growth 48h inconclusive, Shiga toxin inh inactive, HCV inh inactive and HCMV inh inactive.
Screening O=C(O)Cn1cc(C(=S)N2CCCCC2)c2ccccc21 returned Pf growth 96h 8.3µM, CHX counter inactive, Pf growth 48h inactive, Shiga toxin inh inactive, HCV inh inactive and HCMV inh inactive.
CC(CN1CCN(C)CC1)OC(=O)c1ccccc1 (stereo unspecified) was read as Pf growth 96h inactive, CHX counter inactive, Pf growth 48h inactive, Shiga toxin inh inactive, HCV inh inactive and HCMV inh inactive.
`COc1ccc(-n2nc(C(=O)NCC(=O)Nc3ccccn3)c3ccccc3c2=O)cc1Cl` gave Pf growth 96h 9.28µM, CHX counter inactive, Pf growth 48h inactive, Shiga toxin inh inactive, HCV inh inconclusive and HCMV inh inactive.
Screening CCN(CC)C1CCN(Cc2c(C(=O)N3CCCCCCC3)nc3ccc(Cl)cn23)C1 (stereo unspecified) returned Pf growth 96h 12µM, CHX counter inactive, Pf growth 48h inconclusive, Shiga toxin inh inactive, HCV inh inactive and HCMV inh inactive.
For CC(C)c1ccc(NC2CCCN(C(=O)c3cc(C(C)C)nc(N)n3)C2)cc1 (stereo unspecified) the results were Pf growth 96h 15µM, CHX counter inactive, Pf growth 48h inactive, Shiga toxin inh inactive, HCV inh inactive and HCMV inh inactive.
`Cn1cnc2c(N/N=C/c3cccs3)ncnc21` gave Pf growth 96h inactive, CHX counter 30.9, Pf growth 48h inactive, Shiga toxin inh 37.9, HCV inh inactive and HCMV inh inactive.
`CSc1ccc(C(=O)C2CCCN(C(=O)c3nonc3C)C2)cc1` (stereo unspecified) gave Pf growth 96h inactive, CHX counter inactive, Pf growth 48h 15µM, Shiga toxin inh inactive, HCV inh inconclusive and HCMV inh inactive.
For Cc1cc(OCC(=O)N(Cc2ccc(N(C)C)cc2)Cc2ccco2)cc(C)c1Cl the results were HCMV inh inactive.
`CCC(C)C1NC(=O)C(Cc2ccc(O)cc2)NC(=O)C(N)CSSCC(C(=O)N2CCCC2C(=O)NC(CC(C)C)C(=O)NCC(N)=O)NC(=O)C(CC(N)=O)NC(=O)C(CCC(N)=O)NC1=O` (stereo unspecified) gave Pf growth 96h inconclusive, CHX counter inactive, Pf growth 48h inactive and Shiga toxin inh inactive.
`NS(=O)(=O)c1ccc(NC(=S)NCc2ccc3c(c2)OCO3)cc1` gave Pf growth 96h inactive, CHX counter inactive, Pf growth 48h inactive, Shiga toxin inh inactive, HCV inh inactive and HCMV inh inactive.
`O=Cc1cn(Cc2c(F)cccc2Cl)c2ccccc12` gave Pf growth 96h inactive, CHX counter inactive, Pf growth 48h inactive, Shiga toxin inh inactive, HCV inh inactive and HCMV inh inactive.
For O=C(CCl)Nc1cc(SCC(O)CO)cc([N+](=O)[O-])c1 (stereo unspecified) the results were Pf growth 96h inactive, CHX counter inactive, Pf growth 48h inconclusive, Shiga toxin inh inactive, HCV inh 1.6µM and HCMV inh -99.
COCCCNC(=O)CNC(=O)c1nn(-c2ccc(OC)c(Cl)c2)c(=O)c2ccccc12 was read as Pf growth 96h inactive, CHX counter inactive, Shiga toxin inh inactive, HCV inh inactive and HCMV inh inactive.
Screening COc1ccc(S(=O)(=O)Nc2cc(OC)cc3cccnc23)cc1 returned CHX counter inactive and Shiga toxin inh inactive.
O=C1c2ccccc2NC(c2ccncc2)N1c1ccccn1 (stereo unspecified) was read as CHX counter inactive, Pf growth 48h inactive, Shiga toxin inh inactive, HCV inh inactive and HCMV inh inactive.
`CCn1c(SCC(=O)Nc2nc3ccc(C)cc3s2)nc2c(c1=O)SC(C)C2` (stereo unspecified) gave Pf growth 96h inconclusive, CHX counter inactive, Pf growth 48h inactive, Shiga toxin inh inactive and HCV inh 7.9µM.
